What all share (parameters): scale not given: direction of the effect not stated beside the values
Test [1] deals with Protein translocase subunit SecA (Escherichia coli (strain K12)) (UniProt P10408). The experiment in a line: Assay to Identify E. coli SecA ATPase Inhibitors. To be noted: 30 µM. It counts as functional.
Test [2] deals with T1, Ubiquitin-activating enzyme e1, putative (Leishmania donovani (strain BPK282A1)) (UniProt E9BSI1).
T1 sequence (whole entry): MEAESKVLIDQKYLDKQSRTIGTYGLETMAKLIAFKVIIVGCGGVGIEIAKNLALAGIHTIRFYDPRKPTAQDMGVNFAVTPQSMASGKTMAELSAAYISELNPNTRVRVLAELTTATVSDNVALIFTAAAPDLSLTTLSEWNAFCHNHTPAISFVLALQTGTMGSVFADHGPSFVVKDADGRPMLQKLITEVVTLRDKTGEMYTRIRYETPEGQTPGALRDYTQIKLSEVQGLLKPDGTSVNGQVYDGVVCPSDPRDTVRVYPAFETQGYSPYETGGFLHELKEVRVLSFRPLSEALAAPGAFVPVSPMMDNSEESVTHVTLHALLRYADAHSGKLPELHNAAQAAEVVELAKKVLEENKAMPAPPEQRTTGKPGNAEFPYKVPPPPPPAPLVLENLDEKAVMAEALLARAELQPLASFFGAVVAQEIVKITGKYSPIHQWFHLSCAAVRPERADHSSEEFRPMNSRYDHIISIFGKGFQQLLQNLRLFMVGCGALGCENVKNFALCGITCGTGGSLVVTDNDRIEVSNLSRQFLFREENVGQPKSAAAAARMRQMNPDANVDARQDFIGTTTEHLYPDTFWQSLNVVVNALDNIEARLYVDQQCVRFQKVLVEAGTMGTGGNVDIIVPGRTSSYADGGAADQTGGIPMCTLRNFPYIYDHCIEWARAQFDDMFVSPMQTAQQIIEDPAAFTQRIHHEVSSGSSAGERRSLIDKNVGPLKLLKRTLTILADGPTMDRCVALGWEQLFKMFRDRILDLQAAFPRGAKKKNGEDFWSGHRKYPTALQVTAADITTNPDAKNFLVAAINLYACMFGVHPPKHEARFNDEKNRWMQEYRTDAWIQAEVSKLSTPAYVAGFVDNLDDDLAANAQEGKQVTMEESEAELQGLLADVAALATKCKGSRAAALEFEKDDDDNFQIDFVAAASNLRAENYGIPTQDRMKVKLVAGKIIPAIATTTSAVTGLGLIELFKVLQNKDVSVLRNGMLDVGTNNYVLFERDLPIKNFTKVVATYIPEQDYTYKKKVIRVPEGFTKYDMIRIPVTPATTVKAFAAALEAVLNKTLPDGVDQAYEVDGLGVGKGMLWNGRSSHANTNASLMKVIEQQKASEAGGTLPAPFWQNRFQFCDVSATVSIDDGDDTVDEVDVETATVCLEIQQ
Briefly: Leishmania donovani Ubiquitin Activating Enzyme (LdE1). The class given is functional. To be noted: 30 µM.

Test [3] concerns the target AMP-activated protein kinase, AMPK (Homo sapiens) (UniProt P54646+O43741+P54619+Q9UGJ0+Q9Y478+Q13131+Q9UGI9). Briefly: AMP-dependent Kinase enzyme assay. An in vitro enzyme assay that detects ADP turnover that is directly proportional to AMPK activity. This uses naive AMPK that is activated during the assay with MK-8722. It counts as functional. To be noted: 30 µM.
In test [4] the target is Sialic acid-binding Ig-like lectin 9 (Homo sapiens) (UniProt Q9Y336). The experiment in a line: Hs-Siglec9 ALPHAscreen SOP 20170721. Conditions: 10 µM.
Sequence of Sialic acid-binding Ig-like lectin 9 (Homo sapiens) (Q9Y336 whole entry): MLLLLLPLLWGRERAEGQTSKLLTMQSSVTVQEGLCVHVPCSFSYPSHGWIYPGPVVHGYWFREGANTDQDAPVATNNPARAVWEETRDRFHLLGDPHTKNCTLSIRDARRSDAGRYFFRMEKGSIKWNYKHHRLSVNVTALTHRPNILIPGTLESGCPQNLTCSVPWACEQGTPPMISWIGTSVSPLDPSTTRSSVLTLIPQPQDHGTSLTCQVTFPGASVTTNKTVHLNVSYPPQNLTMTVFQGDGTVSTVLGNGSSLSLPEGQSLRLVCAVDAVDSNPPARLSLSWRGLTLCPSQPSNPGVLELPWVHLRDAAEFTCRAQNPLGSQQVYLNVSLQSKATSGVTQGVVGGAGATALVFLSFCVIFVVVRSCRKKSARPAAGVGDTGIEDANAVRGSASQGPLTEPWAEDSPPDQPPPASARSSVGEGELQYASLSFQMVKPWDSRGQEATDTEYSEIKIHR
Test [5] concerns Trypanosoma cruzi. Briefly: Trypanosoma cruzi phosphomannomutase and mannose-1-phosphate guanylyltransferase assay. The class given is functional. Conditions: 10 µM.
The target of test [6] is T2, Arginase-2, mitochondrial (Homo sapiens) (UniProt P78540).
T2 sequence (whole entry): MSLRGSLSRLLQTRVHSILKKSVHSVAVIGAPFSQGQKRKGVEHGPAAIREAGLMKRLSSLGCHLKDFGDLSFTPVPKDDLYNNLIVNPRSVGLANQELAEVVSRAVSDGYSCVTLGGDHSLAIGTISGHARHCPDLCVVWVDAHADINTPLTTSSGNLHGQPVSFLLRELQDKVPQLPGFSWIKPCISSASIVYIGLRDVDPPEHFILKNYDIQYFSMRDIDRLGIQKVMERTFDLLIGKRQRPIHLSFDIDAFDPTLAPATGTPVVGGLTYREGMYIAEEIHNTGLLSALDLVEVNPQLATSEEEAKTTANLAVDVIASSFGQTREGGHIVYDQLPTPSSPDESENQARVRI
Briefly: in vitro enzyme assay to detect the production of urea directly proportional to the activity of Arginase II. Also: in the data most compounds retested in dose-response had high values. It counts as functional. To be noted: 33.3 µM.

Test [7] deals with T3, Proteasome subunit beta (Trypanosoma cruzi) (UniProt O96673).
T3 sequence (whole entry): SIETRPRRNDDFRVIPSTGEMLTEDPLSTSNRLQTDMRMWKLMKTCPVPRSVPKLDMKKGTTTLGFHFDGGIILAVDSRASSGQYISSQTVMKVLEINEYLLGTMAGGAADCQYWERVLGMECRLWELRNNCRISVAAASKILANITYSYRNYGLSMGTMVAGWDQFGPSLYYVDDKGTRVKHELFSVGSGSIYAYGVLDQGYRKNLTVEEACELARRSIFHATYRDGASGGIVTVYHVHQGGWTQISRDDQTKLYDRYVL
The experiment in a line: Trypanosoma cruzi proteasome chymotrypsin-like activity (TcProtChymo) assay. Also: in the data most compounds retested in dose-response had high values. The class given is functional. To be noted: 9.37 µM.

For test [8], the species on record is Homo sapiens. Briefly: To identify inhibition of the IFN signalling (Jak-Stat) pathway via expression of an eGFP reporter gene under the control of an IFN-stimulated response element (ISRE) containing MxA promoter. The class given is functional. To be noted: 30 µM. On the technique in general: Reporter assays use an easily measured gene product as a stand-in for the process of interest.

Test [9] has as its target T4, Tyrosyl-tRNA synthetase, putative (Trypanosoma cruzi (strain CL Brener)) (UniProt Q4DSP6).
T4 sequence (whole entry): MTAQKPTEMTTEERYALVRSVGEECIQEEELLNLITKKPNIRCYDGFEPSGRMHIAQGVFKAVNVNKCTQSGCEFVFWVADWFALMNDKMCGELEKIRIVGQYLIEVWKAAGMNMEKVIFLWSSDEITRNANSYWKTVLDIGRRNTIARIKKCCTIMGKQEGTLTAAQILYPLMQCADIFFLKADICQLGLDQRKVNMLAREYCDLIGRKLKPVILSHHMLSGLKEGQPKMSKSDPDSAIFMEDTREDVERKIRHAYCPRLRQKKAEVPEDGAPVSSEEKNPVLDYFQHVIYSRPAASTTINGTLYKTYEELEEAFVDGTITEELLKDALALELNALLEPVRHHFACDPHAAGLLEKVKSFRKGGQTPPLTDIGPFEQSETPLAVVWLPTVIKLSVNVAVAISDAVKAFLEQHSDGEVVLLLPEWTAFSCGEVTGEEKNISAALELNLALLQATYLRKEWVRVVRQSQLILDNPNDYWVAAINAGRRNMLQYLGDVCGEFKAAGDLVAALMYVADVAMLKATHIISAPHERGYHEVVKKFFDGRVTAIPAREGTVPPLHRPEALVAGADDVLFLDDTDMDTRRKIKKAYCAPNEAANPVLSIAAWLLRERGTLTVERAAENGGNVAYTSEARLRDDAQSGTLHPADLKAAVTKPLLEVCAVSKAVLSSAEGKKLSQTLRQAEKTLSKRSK
Briefly: Trypanosoma cruzi tyrosyl tRNA synthetase (TcYRS) _High Tyrosine SOP. Also: in the data most compounds retested in dose-response had high values. The class given is functional. To be noted: 30 µM.

For test [10], the target named is T4, Tyrosyl-tRNA synthetase, putative (Trypanosoma cruzi (strain CL Brener)). The experiment in a line: Trypanosoma cruzi tyrosyl tRNA synthetase (TcYRS) SOP. It counts as functional. To be noted: 30 µM.
Test [11] addresses Chromo domain-containing protein 1 (Saccharomyces cerevisiae (strain ATCC 204508 / S288c) (Baker's yeast)) (UniProt P32657). Briefly: ScCHD-1 Enzyme Inhibition Assay. Also: in the data most compounds retested in dose-response had high values. It counts as functional. Conditions: 30 µM.

This passage reports Percent Effect results from ChEMBL document CHEMBL3988442, “University of Dundee, Small-Polar-MMV Screening Library” (2021).

For some assays here: Results with a measured potency or affinity are listed apart.

Sequence of Chromo domain-containing protein 1 (Saccharomyces cerevisiae (strain ATCC 204508 / S288c) (Baker's yeast)) (P32657 whole entry, the tested form may be a part): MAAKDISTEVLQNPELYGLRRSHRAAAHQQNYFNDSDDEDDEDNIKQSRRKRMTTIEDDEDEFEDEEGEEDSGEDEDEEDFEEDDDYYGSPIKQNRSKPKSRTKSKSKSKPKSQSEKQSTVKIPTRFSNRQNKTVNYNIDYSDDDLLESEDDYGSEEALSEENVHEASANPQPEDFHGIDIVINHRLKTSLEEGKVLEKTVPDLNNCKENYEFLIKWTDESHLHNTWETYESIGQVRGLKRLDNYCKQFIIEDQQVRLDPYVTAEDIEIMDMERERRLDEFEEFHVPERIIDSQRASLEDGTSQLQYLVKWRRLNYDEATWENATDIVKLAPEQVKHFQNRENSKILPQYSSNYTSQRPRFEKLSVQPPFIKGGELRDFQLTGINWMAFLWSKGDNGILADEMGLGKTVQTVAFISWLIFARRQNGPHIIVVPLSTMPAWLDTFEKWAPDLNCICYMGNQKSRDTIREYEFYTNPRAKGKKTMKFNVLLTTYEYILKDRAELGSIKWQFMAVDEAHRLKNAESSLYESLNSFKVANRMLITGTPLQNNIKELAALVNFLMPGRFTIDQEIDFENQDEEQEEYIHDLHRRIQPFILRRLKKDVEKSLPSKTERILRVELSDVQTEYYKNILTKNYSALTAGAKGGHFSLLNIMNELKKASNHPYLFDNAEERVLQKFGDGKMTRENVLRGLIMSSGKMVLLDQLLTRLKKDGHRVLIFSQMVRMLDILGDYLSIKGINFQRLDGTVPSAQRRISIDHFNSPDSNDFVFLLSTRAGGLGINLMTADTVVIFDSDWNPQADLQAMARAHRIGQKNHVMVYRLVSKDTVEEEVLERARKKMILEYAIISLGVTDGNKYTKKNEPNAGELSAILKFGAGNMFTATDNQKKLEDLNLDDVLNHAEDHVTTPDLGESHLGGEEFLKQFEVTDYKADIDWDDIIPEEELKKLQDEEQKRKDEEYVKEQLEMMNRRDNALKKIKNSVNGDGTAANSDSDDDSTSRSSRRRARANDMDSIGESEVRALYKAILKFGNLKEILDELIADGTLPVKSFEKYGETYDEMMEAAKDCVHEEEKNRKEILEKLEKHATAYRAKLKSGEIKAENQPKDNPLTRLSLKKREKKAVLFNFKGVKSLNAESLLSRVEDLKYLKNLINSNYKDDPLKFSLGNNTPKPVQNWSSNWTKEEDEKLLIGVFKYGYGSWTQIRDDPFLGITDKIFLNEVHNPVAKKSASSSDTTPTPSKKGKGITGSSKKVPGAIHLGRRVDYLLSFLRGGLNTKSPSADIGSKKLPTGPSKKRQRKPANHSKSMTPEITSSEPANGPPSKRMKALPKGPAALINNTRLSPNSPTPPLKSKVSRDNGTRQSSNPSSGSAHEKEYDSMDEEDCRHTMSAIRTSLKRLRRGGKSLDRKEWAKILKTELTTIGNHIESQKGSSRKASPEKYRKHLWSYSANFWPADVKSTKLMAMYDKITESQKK
Sequence of Protein translocase subunit SecA (Escherichia coli (strain K12)) (P10408 whole entry): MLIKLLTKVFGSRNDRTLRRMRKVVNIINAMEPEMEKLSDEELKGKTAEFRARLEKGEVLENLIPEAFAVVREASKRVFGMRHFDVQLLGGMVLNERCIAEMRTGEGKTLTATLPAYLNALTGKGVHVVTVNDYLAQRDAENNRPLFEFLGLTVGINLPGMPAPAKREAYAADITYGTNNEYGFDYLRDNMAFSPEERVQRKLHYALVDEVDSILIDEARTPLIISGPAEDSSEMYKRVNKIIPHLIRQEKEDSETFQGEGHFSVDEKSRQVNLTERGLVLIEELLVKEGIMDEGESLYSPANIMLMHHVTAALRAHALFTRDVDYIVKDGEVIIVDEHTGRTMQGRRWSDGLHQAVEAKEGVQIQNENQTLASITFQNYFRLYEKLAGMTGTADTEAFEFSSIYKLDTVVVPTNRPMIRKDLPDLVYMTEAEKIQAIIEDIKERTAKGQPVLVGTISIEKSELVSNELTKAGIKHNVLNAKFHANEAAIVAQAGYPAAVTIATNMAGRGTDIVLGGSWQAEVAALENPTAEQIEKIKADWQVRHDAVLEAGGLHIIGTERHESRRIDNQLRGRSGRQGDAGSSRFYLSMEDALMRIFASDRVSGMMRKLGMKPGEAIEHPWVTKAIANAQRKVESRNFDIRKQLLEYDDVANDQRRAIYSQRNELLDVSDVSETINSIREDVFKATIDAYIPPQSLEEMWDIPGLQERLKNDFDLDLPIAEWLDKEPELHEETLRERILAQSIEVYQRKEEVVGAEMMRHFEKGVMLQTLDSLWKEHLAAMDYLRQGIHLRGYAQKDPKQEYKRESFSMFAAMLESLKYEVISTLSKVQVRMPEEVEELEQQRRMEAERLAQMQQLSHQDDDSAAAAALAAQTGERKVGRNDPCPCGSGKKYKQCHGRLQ

Turning to `O=C(COCC1CC1)N1CCCC(n2cccn2)C1` (stereo not given), the Percent Effect in test [1] is -2.32%; in [2], 13.9%; in [3] it was 1.73%; in test [4], -2.9%; in test [5], -2.36%; in [6], 2.8%. Also, the Percent Effect in test [7] is 13.4%; in test [8], -5.32%; in [9], -1.04%; in [10], -7.59%; in [11], -22.9%.

Take `O=C(CCNC(=O)c1ccoc1)Nc1c(F)cccc1F`: the Percent Effect is 0.646% in test [1]; 18.2% in test [2]; -4.32% in test [3]; 5.34% in [4]; -2.84% in test [5]; 4.42% in test [6]. Further, the Percent Effect was 18.8% in [7]; 14% in [8]; 6.67% in [9]; 21.2% in test [10]; -3.32% in test [11].

For the compound `CCN1CCC2(CC1)CC(NC(=O)NC)c1cc(C)ccc12` (stereo not given), the Percent Effect in [1] was -3.84%; in test [2], 13.3%; in test [3], 6.34%; in test [4], 6.37%; in [5], 5.21%; in [6], -56.5%. Further, the Percent Effect in test [7] was 10.9%; in [8] it was -24.6%; in test [9], 4.17%; in test [10], 7.5%; in [11] it was -5.82%.

With `Cc1ccccc1-c1cc(NC(=O)CC(C)C)n(CCO)n1`, the Percent Effect was -2.35% in test [1]; 2.63% in test [2]; -11.8% in [3]; 0.669% in test [4]; -6.33% in test [5]; 2.37% in test [6]. In addition, the Percent Effect in test [7] was 5.46%; in test [8], 0.574%; in [9], 3.19%; in test [10] it was 5.2%; in test [11], -3.67%.

Consider `O=C(c1cccnc1)N1CCc2ncnc(C3CCOC3)c2CC1` (stereo not given), for which the Percent Effect is 0.619% in test [1]; 10.7% in [2]; 5.98% in [3]; -10.8% in test [4]; -5.71% in test [5]; 3.5% in test [6]. Moreover, the Percent Effect amounted to 10.8% in test [7]; 2.86% in [8]; 4.25% in test [9]; 11.5% in test [10]; 3.31% in test [11].

For the compound `O=C(NCc1cccnc1)C1CC(=O)N(CC2CC2)C1` (stereo not given), the Percent Effect in [1] was -5.33%; in test [2] it was 15.6%; in test [3], -0.688%; in test [4] it was -14.6%; in test [5], 6.37%; in test [6] it was -1.05%. In addition, the Percent Effect in test [7] was 17.7%; in test [8], 4.16%; in test [9], 4.76%; in test [10], 21.2%; in [11], -21.7%.

For `Cc1cnn(CC2CN(Cc3nnc(-c4occc4C)o3)CCO2)c1` (stereo not given), the Percent Effect was -3.52% in [1]; 10.8% in [2]; 142% in test [3]; -3.99% in test [4]; 3.06% in test [5]; -0.924% in test [6]. In addition, the Percent Effect is -0.898% in test [7]; 16% in [8]; 7.92% in test [9]; 23.2% in test [10]; -5.94% in [11].

Turning to `Cc1ccn(-c2ccccc2NCc2cccnc2C)n1`, the Percent Effect in [1] was -0.328%; in [2], 0%; in test [3], 2.86%; in test [4] it was -2.06%; in test [5] it was -0.196%; in [6] it was 0%. Further, the Percent Effect in test [7] was 3.02%; in test [8] it was 17.4%; in test [9], -1.07%; in test [10], -2.5%; in test [11], -0.646%.

For `COc1ccc(C(C)=O)c(OCC(=O)NC(C)c2ccc(F)cc2)c1` (stereo not given), the Percent Effect in test [1] was -0.739%; in [2] it was 10.8%; in [3], -5.53%; in [4], 8.21%; in [5] it was 5.77%; in test [6], 23.6%. Moreover, the Percent Effect was 9.19% in test [7]; -11.8% in test [8]; 0% in test [9]; 11.1% in test [10]; -6.76% in test [11].

On to `Cc1cc(C)c2nc(CN3CC[C@@H](O)C3)cc(O)c2c1`, for which the Percent Effect in [1] was -2.1%; in test [2], 0%; in test [3], 0.932%; in [4] it was 1.78%; in test [5], -1.16%; in test [6], -3.81%. In addition, the Percent Effect was 11.9% in test [7]; -16.8% in [8]; 13.2% in [9]; 19.5% in [10]; -5.98% in test [11].
